# Data published in PubChem BioAssay AID463195 (Sanford-Burnham Center for Chemical Genomics, 2010).
# The whole screen tested about 330,000 compounds, of which about 4,600 (1.4%) were called active. Shown is part of a subset that was picked to be rich in actives. Unmarked numbers belong to inactive results.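 How the source made its calls: active means inhibition of 40% or more at the single tested concentration; inactive means the rest.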
# Experiment: wild-type TIM10 yeast growth inhibition – luminescence, uHTS, counter-screen for tim10-1 yeast inhibitor project, primary screen (AID 463195);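 further: wild-type TIM10 isogenic control strain grown at permissive 25 °C; 0% = DMSO yeast wells and 100% = minimal medium wells without yeast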
# Conditions: S. cerevisiae TIM10 strain growth, BacTiter-Glo luminescence, 24 h; at 10 µM; stronger effect = higher value
row,Structure (SMILES),inhibition
1,O=C(CCC1CCCN(C(=O)c2ccc(F)c(F)c2)C1)N1CCN(c2ccccn2)CC1 (centres undefined),13.4%
2,COc1ccccc1CNC(=O)CCCNS(=O)(=O)c1cccc2nsnc12,0.215%
3,Cn1ccnc1SCC(=O)Nc1ccc2c(c1)OCCO2,8.81%
4,Fc1ccc(Cn2nnnc2C(c2cccs2)N2CCCCCC2)cc1 (centres undefined),23.6%
5,Cc1ccccc1NCC(=O)N/N=C\c1ccc([N+](=O)[O-])s1,56% (active)
6,COC(=O)c1ccc(-n2cnc3ccccc32)nc1,10.4%
7,O=C(CSc1ccc(-c2ccc(Br)cc2)nn1)NCC1CCCO1 (centres undefined),15.2%
8,CCOC(=O)/C(C#N)=C\c1c(C)cc(C)c(COC(C)=O)c1C,19%
9,COc1cccc(OCc2cc(C(=O)N3CCN(C(=O)c4ccco4)CC3)no2)c1,97.6% (active)
10,Cc1[nH]c2ccccc2c1C(=O)COC(=O)c1c(-c2ccccc2)noc1C,48.3% (active)
11,O=S(=O)(NC1CCCCC1)c1ccc(F)c2ccccc12,48.4% (active)
12,Cc1onc(NC(=O)c2ccc([N+](=O)[O-])o2)c1Br,46.6% (active)
13,CC1CC2=C(CC1/C=N/NC(N)=S)C(C)(C)CCC2 (centres undefined),13.8%
14,COc1ccc(C(=O)N2CC3(C)CC2CC(C)(C)C3)cc1OC (centres undefined),9.33%
15,COc1cc2c(cc1NC(=O)COC(=O)/C=C/c1ccccc1)oc1ccccc12,-21.9%
16,c1ccc(-c2nccc(-c3ccc(-n4cnc5ccccc54)cc3)n2)nc1,46% (active)
17,CCOC(=O)c1sc2nc(C)nc(Nc3ccc(OC)c(OC)c3)c2c1C,-3.77%
18,O=C(CCN1CCc2ccccc2C(O)(c2ccccc2)C1)c1ccc2c(c1)OCCO2 (centres undefined),47.8% (active)
19,O=C(COC(=O)c1ccc([N+](=O)[O-])o1)NC12CC3CC(CC(C3)C1)C2,44.7% (active)
20,NS(=O)(=O)c1ccc(N=Nc2c(O)[nH]c3ccc(Br)cc23)cc1,-10.2%
21,CCN(CC)C(=O)c1sc2nc(-c3ccccc3)ccc2c1N,18.6%
22,COc1ccc(OC)c(C(=O)c2ccc(C(=O)N3CCN(Cc4csc(C)n4)CC3)cc2)c1,-9.33%
23,CO/N=C/c1cn(-c2ccc(Cl)cc2)nn1,5.41%
24,Cn1c(=O)c2c(nc(NCCNC(=O)c3ccco3)n2Cc2ccccc2F)n(C)c1=O,-1.93%
25,O=C(O)c1ccccc1N=N/C(=N/Nc1cc(S(=O)(=O)O)ccc1O)c1ccccc1,0.626%

row,Structure (SMILES),inhibition
1,O=C(CSc1cccc[n+]1[O-])c1ccc(-c2ccccc2)cc1,42% (active)
2,CC(=O)Nc1ccc(CC#N)cc1,12.5%
3,Cc1ccc(C(C[N+](=O)[O-])c2c(C)cc3ccccn23)cc1 (centres undefined),21.6%
4,CCOC(=O)CNC(=O)CSc1ncccc1-c1nc2ccccc2[nH]1,97.9% (active)
5,OC(c1ccccc1)c1nccn1Cc1ccccc1 (centres undefined),8.31%
6,CC(C)(C)N(CC#CCC(O)(c1ccccc1)C1CCCC1)CCO (centres undefined),0.266%
7,CCc1ccc(CN2C(=O)c3ccccc3C2C(=O)NCC2CCCO2)cc1 (centres undefined),-1.35%
8,CCCc1[nH]nc2c1C(c1ccc(Br)s1)C(C#N)=C(N)O2 (centres undefined),66.7% (active)
9,O=S(=O)(c1cccc(-c2cn3ccccc3n2)c1)N1CCCC1,9%
10,O=C(COC(=O)Cc1ccc([N+](=O)[O-])cc1)NC1CCCCCC1,11.9%
11,Cc1cccc(C)c1NC(=O)N1CC(C)OC(C)C1 (centres undefined),-0.538%
12,COc1cccc(N(CC(=O)NCCSc2ccccn2)S(C)(=O)=O)c1,-1.16%
13,CC(C)(C)n1ncc2c(=O)n(Cc3c(Cl)cccc3Br)cnc21,5.55%
14,Cc1ccc(-c2cn3cc(C)ccc3n2)cc1,65% (active)
15,O=C(Nc1ccccc1F)c1ccc(S(=O)(=O)N2CCCCCC2)cc1,12.4%
16,Cc1c(C(=O)OC(C)C)sc(NC(=O)c2cccnc2)c1C#N,6.36%
17,CCOc1ccc(-n2c(SCC(=O)Nc3cc(C(=O)O)ccc3Cl)nc3ccccc3c2=O)cc1,22.7%
18,O=C(Oc1cccc(C(=S)N2CCOCC2)c1)c1cccc(Cl)c1,17.1%
19,Cc1cc[n+](-c2[nH]c(=O)sc2/C=N/NC(=O)c2ccccc2[O-])cc1C,2.83%
20,C[C@H](NC(=O)c1[nH]cnc1C(=O)Nc1nccs1)c1ccccc1,6.5%
21,CC(=O)Nc1ccc(N2C(=O)C3C4C=CC(CC4)C3C2=O)cc1 (centres undefined),3.72%
22,O=C(CN1CCN(c2nc(-c3ccccc3)cs2)CC1)NCc1ccc2c(c1)OCO2,18.3%
23,O=C(CN1CCSCC1)N/N=C/c1ccc(F)cc1F,-5.91%
24,COc1ccccc1/C=C/C(=O)NC1CC2CCC1C2 (centres undefined),18.9%
25,O=C(c1cc(COc2cccc(C(F)(F)F)c2)on1)N1CCSCC1,19.8%

row,Structure (SMILES),inhibition
1,Cn1c(CC2Sc3ccccc3NC2=O)nnc1SCC(=O)c1ccc(Cl)cc1 (centres undefined),2.41%
2,CC1CC(C)CN(CCC(=O)Nc2ccc3c(c2)CCC3)C1 (centres undefined),-5.01%
3,Cc1cc(C)cc(NC(=O)C(OC(=O)c2ccc(O)cc2)c2ccccc2)c1 (centres undefined),9.95%
4,NC(=O)CC(NC(=O)Cc1ccc(Br)cc1)c1ccc(NC2CC3CCC2C3)c([N+](=O)[O-])c1 (centres undefined),11.3%
5,COc1cccc(CNC(=O)CCC2CCCN(C(=O)c3ccoc3C)C2)c1 (centres undefined),10.1%
6,C=CCN(C(=O)Cn1ncc2c1-c1cc(C)ccc1OC2)c1ccccc1,16.6%
7,CCOCCCn1c(SCC(=O)Nc2cc(OC)ccc2OC)nc2ccccc2c1=O,11.4%
8,COC(=O)c1c(NC(=O)COc2ccc(Cl)cc2Cl)sc2c1CC(C)(C)NC2(C)C,41.3% (active)
9,CC(C)(C)C(=O)/C(C#N)=C/c1ccc(O)cc1,-0.948%
10,CC1CCCC(C)N1C(=O)CN1CCN(c2nc(-c3ccc(F)cc3)cs2)CC1 (centres undefined),44.9% (active)
11,O=C(CN1CCCCC1)NC(=O)Nc1ccccc1F,-12.6%
12,O=[N+]([O-])c1ccc2c(c1)Nc1nc3ccccc3nc1N2,79.8% (active)
13,S=C(NCC1COc2ccccc2O1)Nc1ccc(Br)cc1 (centres undefined),-1.91%
14,Cn1c(=O)oc2cc(S(=O)(=O)NCCC(=O)NCc3ccccc3Cl)ccc21,6.26%
15,Cc1ccc(S(=O)(=O)/N=C(/NC(=S)Nc2c(C)n(C)n(-c3ccccc3)c2=O)c2ccccc2)cc1,2.05%
16,COC(=O)CNC(=O)c1cc(-c2ccncc2)nc2ccccc12,-9.97%
17,COc1ccc(Cc2nnc(N/N=C/c3ccccc3O)[nH]c2=O)cc1OC,9.37%
18,S=C(NNC(=S)NC1CC2C=CC1C2)NC1CC2C=CC1C2 (centres undefined),11.5%
19,COc1cccc(CNC(C)C(=O)Nc2ccc(S(=O)(=O)N3CCCC3)cc2)c1 (centres undefined),18.4%
20,C[C@@H](NC(=O)OC(C)(C)C)c1nnc(S(=O)(=O)Cc2ccccc2)o1,40.3% (active)
21,Cc1nc(C)c(-c2nnc(-c3cccc(S(=O)(=O)N(C)C)c3)o2)cc1C(=O)NN,11.6%
22,COc1ccc(S(=O)(=O)N(CC(=O)N/N=C/c2ccc(C(=O)O)cc2)Cc2ccccc2)cc1OC,-21.2%
23,C=CC[C@H](CC(=O)N(CCO)Cc1ccccc1)C(=O)N[C@@H](COC(=O)[C@@H](CC=C)Cc1ccc(F)cc1)Cc1ccccc1,5.57%
24,Cc1ccccc1-c1nc(C#N)c(NCc2ccco2)o1,46.8% (active)
25,Cc1ccc(N2C(=O)CC(NCc3ccc4c(c3)OCO4)C2=O)cc1Cl (centres undefined),9.87%

row,Structure (SMILES),inhibition
1,Cc1ccc2nc(-c3ccc(SCC(=O)Nc4cc(C)on4)nc3)[nH]c2c1,42.6% (active)
2,CC(OC(=O)c1cc2ccccc2o1)C(=O)Nc1ccc(N2CCOCC2)cc1 (centres undefined),3.94%
3,CCCCn1c(N)c(N(CCC(C)C)C(=O)c2ccc([N+](=O)[O-])o2)c(=O)[nH]c1=O,-3.66%
4,O=Cc1c(Nc2ccccc2Cl)nc2ccccn2c1=O,4.5%
5,COC(=O)Nc1ccc(S(=O)(=O)N2CCN(CCN3C(=O)C4C5C=CC(C5)C4C3=O)CC2)cc1 (centres undefined),-10.8%
6,CCOC(=O)c1cnn(Cc2ccccc2Cl)c1N,1.13%
7,CCn1c(/C=C/c2ccc([N+](=O)[O-])o2)nc2ccccc2c1=O,49.9% (active)
8,COc1ccc(CNC(=O)c2ccc3oc(C(C)C)nc3c2)cc1,2.31%
9,C/C=N/NC(=O)CCCC(=O)N/N=C/C,19.2%
10,COc1cc(/C=N/NC(=O)c2cccnc2)ccc1OC(=O)c1cccc(Br)c1,14.7%
11,O=S(=O)(NC(=S)Nc1ccccc1)c1ccc(F)cc1,-5.64%
12,CCCC(=O)n1nc(NCc2ccc(OC)cc2)nc1NCc1ccc(OC)cc1,-4.33%
13,COC1=C(N2CCOCC2)C(=O)c2ccccc2C1=O,-3.21%
14,CSC1=N/C(=C\C=C\c2cccs2)C(=O)S1,46.2% (active)
15,COC(=O)CNC(=O)C(CCSC)NC(C)=O (centres undefined),-26.2%
16,COc1ccc(C(=O)NC(C)c2nccs2)cc1OC1CCN(C(C)C)CC1 (centres undefined),-15%
17,O=C(NOCc1ccccc1)c1cccc([N+](=O)[O-])c1,0.85%
18,Cc1[nH]n(C)c(=O)c1N=Nc1ccc(S(C)(=O)=O)cc1,6.98%
19,c1ccc(-c2nnc3n2NC(c2ccc4c(c2)OCO4)S3)cc1 (centres undefined),57.8% (active)
20,O=C(Nc1nnc(SCc2c(Cl)cccc2Cl)s1)C1CCCO1 (centres undefined),43% (active)
21,CCCc1nc2c(c(=O)c3ccccc3n2C)c(=O)n1C1CCCCCC1,49.4% (active)
22,CC1=C(C(N)=O)C(c2ccc(Br)cc2)n2ncnc2N1 (centres undefined),-4.88%
23,Cc1ccnc(SCC(=O)Nc2cccc(S(=O)(=O)N3CCOCC3)c2)n1,-2.35%
24,CC(C)c1ccc(NC(=O)COC(=O)c2ccc(CN3CCCC3=O)cc2)cc1,1.1%
